In PubChem BioAssay (NCI) one finds growth data, which are given here for eight molecules.

Compounds without any hit were thinned out: in the full panel of roughly 83,000, 20% have a hit.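 Cell lines were cultured in 96-well plates, exposed to a single compound concentration, and assessed for percent growth 48 hours later.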 Unmarked numbers belong to inactive results. Calls of active or inactive are those of the source. Rule for the calls: active = growth percent below 10; inactive = the rest.

Assay in all cases: NCI-60 one-dose screen, 48 h (100 = growth as untreated, 0 = no growth, -100 = all killed)
Conditions in all cases: 10 µM unless noted

For test [1], the system named is SK-MEL-2 melanoma.
Test [2] deals with EKVX NSCLC.
The subject of test [3] is UO-31 renal.
Test [4] relates to TK-10 renal.
The subject of test [5] is ACHN renal.
Test [6] deals with CAKI-1 renal.
In test [7] the test system is A498 renal.
Test [8] deals with CCRF-CEM leukemia.
The test system of test [9] is MOLT-4 leukemia.
Test [10] relates to SR leukemia.
Test [11] relates to RPMI-8226 leukemia.
Test [12] concerns OVCAR-8 ovarian.
Test [13] concerns OVCAR-5 ovarian.
Test [14] concerns SK-OV-3 ovarian.
The test system of test [15] is IGROV1 ovarian.
Test [16] concerns OVCAR-3 ovarian.
In test [17] the test system is HS 578T breast.
In test [18] the test system is NCI/ADR-RES ovarian.
For test [19], the system named is OVCAR-4 ovarian.

For `O=C(CSc1nc(-c2ccccc2)cc(=O)[nH]1)Nc1nc(-c2ccccc2)cs1`, the growth in [1] was 96.9%; in test [2], 75.7%; in test [3], 65.2%; in test [4], 106%; in test [5] it was 95.2%; in [6], 75.1%. The growth was 114% in [7]; 96.2% in test [8]; -17.6% (active) in test [9]; 45.1% in test [10]; 96.1% in test [11]; 97% in [12]. Also, the growth in [13] was 95.9%; in [14] it was 84.1%; in test [15], 57.8%; in test [16], 101%; in test [17], 90%; in test [18], 93.2%.

`CC(=C(c1ccc(OCCN2CCCCC2)cc1)c1ccc(OCCN2CCCCC2)cc1)c1ccc(Cl)cc1`: the growth was -82.9% (active) in test [1]; -86.4% (active) in [2]; -96% (active) in test [3]; -88.5% (active) in test [4]; -99.1% (active) in test [5]; -98.4% (active) in [6]. Further, the growth in test [7] was -85.9% (active); in [8], -71.5% (active); in test [9], -71.2% (active); in test [10], -60.3% (active); in test [11], -61.7% (active); in [12], -77.4% (active). For the same molecule, the growth in [13] is -92.5% (active); in test [19], -88.8% (active); in [14], -91.1% (active); in test [15], -83% (active); in test [16], -91.4% (active); in [17] it was -72.4% (active). Also, the growth in [18] is -90.8% (active).

In the case of `O=C(Nc1ncccc1OCc1ccccc1)NC1CCCCCC1`, the growth in test [1] was 91.9%; in test [2], 88.2%; in test [3], 85.1%; in [4] it was 94%; in [5], 93.4%; in test [6] it was 86.7%. Moreover, the growth in [7] is 101%; in test [8], 77.5%; in test [9], 78.7%; in test [10], 61.5%; in [11], 68.1%; in [12] it was 104%. The growth is 95% in [13]; 84.6% in test [19]; 110% in test [14]; 89.1% in test [15]; 89.1% in [16]; 105% in test [17]. Besides, the growth in test [18] is 89.7%.

For the molecule `Cc1ccc(/C=C/C(=O)Nc2ncc(Cc3ccc(F)cc3)s2)o1`, the growth in test [1] is 46.9%; in test [2], 48.5%; in test [3] it was 40.4%; in [4], 61.9%; in [5] it was 56.3%; in [6], 35.4%. Moreover, the growth is 27.3% in [7]; 45.1% in test [8]; 35% in [9]; 54.2% in [11]; 77.6% in [12]; 64.1% in [13]. Besides, the growth is 85.4% in [19]; 64.6% in test [14]; 54.1% in test [15]; 36.9% in test [16]; 49.2% in test [17]; 55.7% in [18].

Turning to `O=C1Nc2ccccc2/C1=C/c1cccn1C(=O)c1ccc(Cl)s1`, the growth in [1] is 86.7%; in test [2], 22.6%; in [3], 65.1%; in test [4], 50.6%; in test [5], 47.7%; in [6] it was 64%. The growth in [7] was 67.4%; in test [8], 26.6%; in test [9], 30.3%; in [10] it was 27.8%; in test [11], 52.5%; in test [12], 75.3%. Further, the growth was 66.5% in [13]; 15.3% in [19]; 72% in [14]; 38.6% in [15]; 38.8% in test [16]; 70.8% in test [17]. For the same molecule, the growth in [18] is 74.3%.

Turning to `CCN(CC)CCN1C(=O)c2c(c(C)c3c(oc4ccc(OC)cc43)c2C)C1=O`, the growth in test [1] is 115%; in test [2], 101%; in test [3] it was 17.5%; in [4] it was 94.3%; in test [5], 9.28% (active); in test [6], 95.8%. Further, the growth in test [7] is 90.8%; in test [8], 90.2%; in test [9], 96.2%; in test [10], 110%; in [11] it was 92.5%; in test [12], 79.9%. For the same molecule, the growth is 88.9% in [13]; 111% in test [14]; 87.2% in [15]; 115% in test [16]; 101% in test [17]; 82.6% in test [18].

Consider `COc1ccc(C#Cc2ccc(=O)oc2-c2cc(OC)c(OC)c(OC)c2)cc1O`, for which the growth is 61.6% in test [1]; 79.8% in test [2]; 37.9% in test [3]; 81.8% in test [4]; 62% in test [5]; 22.8% in test [6]. Moreover, the growth in [7] was 56.6%; in test [8] it was 18.5%; in test [9] it was 15.1%; in test [10], 13.7%; in test [11] it was 18.2%; in test [12], 69.6%. Also, the growth was 43% in test [13]; 69% in test [19]; 47.2% in test [14]; 37.5% in test [15]; -4.92% (active) in test [16]; 54.5% in test [17]. Moreover, in test [18], the growth was 19.6%.

For the molecule `C#CCNC(=O)[C@]1(C)CCC[C@@]2(C)[C@H]1CC=C1C=C(C(C)C)CC[C@@H]12`, the growth is 95.9% in test [1]; 94.6% in test [2]; 88.8% in [3]; 99.7% in [4]; 106% in [5]; 87.9% in test [6]. Moreover, the growth was 102% in [7]; 110% in test [8]; 87.9% in [9]; 105% in test [10]; 103% in test [11]; 113% in test [12]. Also, the growth in test [13] is 113%; in test [19], 101%; in test [14] it was 104%; in test [15] it was 99.3%; in [16], 106%; in [17] it was 106%. In addition, the growth in test [18] was 104%.
